Measured values published in PubChem BioAssay AID1042 (National Center for Advancing Translational Sciences (NCATS), 2008).
Inconclusive results are not listed. Activity calls are given as the source filed them.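 How the source made its calls: active means raised CDH13 expression over DMSO controls, judged by fold change in triplicate runs, no set cutoff; inconclusive means doubtful CDH13 rise, criteria not stated; inactive means no rise, falls in expression ignored.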

Assay: CDH13 Derepression/Induction Secondary Assay for qHTS Assay for Epigenetic Modulators
Conditions: H358 cells, CDH13 mRNA qPCR, 72 h; hits give high values
From the text: NIH Molecular Libraries Screening Centers Network [MLSCN] NIH Chemical Genomics Center [NCGC] MLSCN Grant: 1 X01 MH079860-01 Assay Provider: Elisabeth D. Martinez, University of Texas SW Medical Center NCGC Assay Overview: This secondary assay characterizes selected actives identified in the qHTS of the Locus Derepression (LDR) assay (PubChem AID 597). The LDR assay detects the derepression of a GFP reporter that is stably integrated in a region of the genome of murine c127i mammary cells that is presumably silenced. Compounds that cause derepression of the locus to express GFP are identified by enumerating GFP positive cells using a laser-scanning microplate cytometer. Selected LDR actives were assayed for the induction of CDH13 gene expression, a gene silenced by methylation of its promoter. Treatment of cells with DNA methyltransferase inhibitors, like 5-azadeoxycytidine, or with HDAC inhibitors, like trichostatin A, induce CDH13 gene expression. Compounds active in this assay may modulate components involved in DNA methylation, histone acetylation or gene transcription.
NCGC Assay Protocol Summary Exponentially growing H358 non-small cell lung cancer cells were treated daily with fresh media containing the indicated concentrations of compounds for 72 hr. Cellular RNA was extracted, quantified, DNAse treated and reverse transcribed. The resulting cDNA was amplified in TaqMan real time quantitative PCR assays (Applied Biosystems) containing validated primers specific for CDH13 (Hs00169908.m1). Reactions were performed on an ABI Prism 7900HT, with an initial 2 min preincubation at 50 C, followed by 10 min at 95 C and then 40 cycles of 95 C for 15 seconds and 60 C for 1 min. GAPDH and 18S ribosomal RNA were used as references. Gene expression was measured by fold-induction over control DMSO-treated samples (36-37 average cycle time). Increases corresponded to at least 2-3 cycle time differences over DMSO controls, which were in the measurable range. Decreases in expression were considered insignificant as measurement of the DMSO samples were at the low limit of detection. Reactions were run in triplicate and error bars represent standard deviations. For further details, see R.L. Johnson, W. Huang, A. Jadhav, C.P. Austin, J. Inglese, E.D. Martinez, A Quantitative High-Throughput Screen Identifies Potential Epigenetic Modulators of Gene Expression, Analytical Biochemistry (2007), doi: 10.1016/j.ab.2007.12.028

SMILES	fold change
Nc1ncn([C@H]2C[C@H](O)[C@@H](CO)O2)c(=O)n1	9 (active)
O=C(CSc1cccc2cccnc12)N1CCCC1	1 (inactive)
CC(C)C(=O)NC(c1ccco1)c1ccc2cccnc2c1O (stereo not given)	12 (active)
O=Nc1ccc(O)c2ncccc12	85 (active)
CN(C)C(=O)CSc1cccc2cccnc12	1 (inactive)
CC(C)C(=O)NC(c1ccco1)c1cc([N+](=O)[O-])c2cccnc2c1O (stereo not given)	9 (active)
CC(/C=C/C(=O)NO)=C\[C@@H](C)C(=O)c1ccc(N(C)C)cc1	256 (active)
CCN1CSC(=S)N(CC)C1	1 (inactive)
O=C(CSc1cccc2cccnc12)NCc1ccccc1	2 (inactive)
CN1CCN(Cc2cc(Cl)c3cccnc3c2O)CC1	10 (active)
